# In PubChem BioAssay (EPA / NIEHS):
# Values joined by “and” are separate entries in the source; they are usually repeats but may differ in a detail not shown here. Equal values may be shown once. Results filed as inconclusive are left out. Active and inactive are the calls of the source. How the source made its calls, unless noted: active means hit-call score of the fitted dose curve at least 0.9, where 1 is the maximum; inactive means score below 0.9.
# Experiments:
# [1] = target: Nucleoli Translocation, AR (gene 367) (UniProt P10275); test: UPITT_HCI_U2OS_AR_TIF2_Nucleoli_Antagonist: University of Pittsburgh U2OS Androgen Receptor-Transcriptional Intermediary Factor 2 (AR-TIF2) Antagonism High Content Imaging Assay for Nucleoli Translocation (AID 2283997; active means hit-call score of the fitted dose curve at least 0.9, where 1 is the maximum)
# Procedure, shortened: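 U2OS cells expressing RFP-tagged human AR and GFP-tagged TIF2 were imaged by high-content fluorescence microscopy for red AR signal in the nucleolar region. Compounds were screened at 20 uM final (0.2% DMSO), with activity fitted relative to DHT as baseline.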
# [2] = target: Nucleoli Translocation, AR (gene 367) (UniProt P10275); test: UPITT_HCI_U2OS_AR_TIF2_Nucleoli_Agonist: University of Pittsburgh U2OS Androgen Receptor-Transcriptional Intermediary Factor 2 (AR-TIF2) Agonism High Content Imaging Assay for Nucleoli Translocation (AID 2283998; active means hit-call score of the fitted dose curve at least 0.9, where 1 is the maximum)
# Procedure, shortened: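 Nucleolar translocation of AR-RFP, with TIF2-GFP coexpressed in human osteosarcoma U2OS, imaged by high-content fluorescence. Compounds tested singly at 20 uM final, confirmed in triplicate, then titrated 0.195–50 uM final; gain-of-signal relative to DMSO.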
# [3] = target: Ratio of Nucleoli Translocation and Cytoplasm, AR (gene 367) (UniProt P10275); test: UPITT_HCI_U2OS_AR_TIF2_Nucleoli_Cytoplasm_Ratio_Antagonist: University of Pittsburgh U2OS Androgen Receptor-Transcriptional Intermediary Factor 2 (AR-TIF2) Antagonism High Content Imaging Assay for Ratio of Nucleoli Translocation and Cytoplasm (AID 2283999; active means hit-call score of the fitted dose curve at least 0.9, where 1 is the maximum;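 further: antagonists lower the DHT-driven ratio of nucleolar to cytoplasmic red signal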)
# Procedure, shortened: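 High-content imaging quantifies the red nucleolar:cytoplasmic fluorescence ratio in U2OS cells with AR-RFP and TIF2-GFP. Final concentrations are 20 uM (screen) or 0.195–50 uM (dose response), analysed against DHT as baseline.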
# [4] = target: Ratio of Nucleoli Translocation and Cytoplasm, AR (gene 367) (UniProt P10275); test: UPITT_HCI_U2OS_AR_TIF2_Nucleoli_Cytoplasm_Ratio_Agonist: University of Pittsburgh U2OS Androgen Receptor-Transcriptional Intermediary Factor 2 (AR-TIF2) Agonism High Content Imaging Assay for Ratio of Nucleoli Translocation and Cytoplasm (AID 2284000; active means hit-call score of the fitted dose curve at least 0.9, where 1 is the maximum;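 further: hits raise the red nucleolar to cytoplasm ratio above vehicle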)
# Procedure, shortened: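 U2OS cells expressing RFP-tagged human AR and GFP-tagged TIF2 were imaged by high-content fluorescence microscopy. The endpoint is the ratio of nucleolar to cytoplasmic red fluorescence, fitted for gain of signal relative to DMSO. Concentration-response spanned 0.195 to 50 uM final (0.5% DMSO).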
# [5] = CCTE_Harrill_HTTr_Viability_MCF7: CCTE's 6-hour Cell Viability Assessment for the High-Throughput Transcriptomics (HTTr) Platform, in MCF-7 cells cultured in DMEM + 10% fetal bovine serum, Harrill Lab (AID 2284010)
# Procedure, shortened: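 Viability measured through PI dye exclusion by high-content imaging at 6 h post-dosing.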
# [6] = CCTE_Harrill_HTTr_Apoptosis_MCF7: CCTE's 6-hour Apoptosis Assessment for the High-Throughput Transcriptomics (HTTr) Platform, in MCF-7 cells cultured in DMEM + 10% fetal bovine serum, Harrill Lab (AID 2284011)
# Procedure, shortened: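 High-content imaging of CellEvent Caspase 3/7 Green signal follows a six-hour exposure, with eight concentrations per chemical. MCF-7 cells grown in DMEM plus 10% fetal bovine serum; activity fitted in both directions against DMSO.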
# [7] = CCTE_Harrill_HTTr_CellCount_MCF7: CCTE's Cell Proliferation Assessment for the High-Throughput Transcriptomics (HTTr) Platform, Harrill Lab (AID 2284012; active means hit-call score of the fitted dose curve at least 0.9, where 1 is the maximum;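 further: count of Hoechst-stained nuclei per well by high-content imaging in MCF-7 cells; cells exposed to compound for six hours; intended direction is loss of nuclei count meaning fewer cells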)
# Procedure, shortened: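 Nuclei counting (Hoechst, high content imaging) in MCF-7 after a 6 h treatment at eight concentrations. Activity fitted bidirectionally, DMSO as negative control.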
# DIO1 (gene 1733) = test: CCTE_GLTED_hDIO1: CCTE's human Deiodinase 1 (DIO1) Inhibition Assay, Great Lakes Toxicology and Ecology Division (GLTED) Lab (AID 2283987; active means hit-call score of the fitted dose curve at least 0.9, where 1 is the maximum;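 further: isolated human DIO1 enzyme in a cell-free setup rather than cells; enzyme activity read as free iodide liberated from substrate via Sandell-Kolthoff colorimetry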)
# Procedure, shortened: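 Inhibition read as reduced iodide release: after 3 h of human DIO1 with chemical, free iodide is quantified colorimetrically (Sandell-Kolthoff cerium/arsenic reaction). Triplicate plates, DMSO baseline.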
# [8] = CCTE_Shafer_MEA_acute_spike_number: CCTE's Neural Acute Assay for Total Number of Spikes, Shafer Lab (AID 2284008);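 on AC50: curve fitted for decrease in spike count so AC50 reflects inhibitors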
# Procedure, shortened: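 Total spike count from 40 min recordings before and during compound exposure (0.03-40 uM), given as per-well percent change. Cortical cultures from rat, DIV 13 or 15, 37 C; adaptive detection threshold 8x rms noise.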
# [9] = CCTE_Shafer_MEA_acute_firing_rate_mean: CCTE's Neural Acute Assay for Mean Firing Rate, Shafer Lab (AID 2284009);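 further: analyzed for loss of signal so actives lower firing rate relative to DMSO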
# Procedure, shortened: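 Read-out: well-mean spike rate (spikes/recording length/electrodes), % change from 40 min pre-dose baseline to 40 min with compound. Rat cortical cultures, DIV 13 or 15, 37 C; 0.03-40 uM; DMSO as negative control.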
# [10] = CCTE_Shafer_MEA_acute_burst_number: CCTE's Neural Acute Assay for Single-Electrode Bursts, Shafer Lab (AID 2284013)
# Procedure, shortened: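 Rat cortical cultures, DIV 13/15; 40 min baseline, then 40 min with compound 0.03-40 uM, 37 C. Spikes: 300-5000 Hz band-pass, threshold 8x rms noise. Readout = % change in single-electrode bursts vs baseline, loss-of-signal fit.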
# [11] = CCTE_Shafer_MEA_acute_burst_duration_mean: CCTE's Neural Acute Assay for Mean Burst Duration, Shafer Lab (AID 2284014);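 further: hits are decreases in mean burst duration relative to DMSO controls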
# Procedure, shortened: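 Primary rat cortical neurons on 16-electrode MEA wells, treated on DIV 13 or 15 with compound (0.03-40 uM; ≥3 wells each). 40-min baseline and 40-min exposure recordings at 37 C; percent change in mean burst duration per well versus DMSO.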
# [12] = CCTE_Shafer_MEA_acute_per_burst_spike_number_mean: CCTE's Neural Acute Assay for Average Number of Spikes Per Burst, Shafer Lab (AID 2284015);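 further: hits are decreases in mean spikes per burst versus baseline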
# Procedure, shortened: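 Rat primary cortical neurons on 48-well MEAs (DIV 13 or 15) were treated with 0.03-40 uM compound at 37 C. Mean spikes per burst over 40 min were recorded before and after exposure and expressed as percent change from baseline, relative to DMSO.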
# [13] = CCTE_Simmons_MITO_max_resp_rate: CCTE's HepG2 Seahorse XF Respirometric Screening Assay at Maximal Respiratory State [uncoupled], Simmons Lab (AID 2284002); details: actives raise or lower the signal
# Procedure, shortened: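 Maximal (FCCP-uncoupled) respiration rate in HepG2, from Seahorse kinetic OCR over 72 min at 6 min cycles. Compounds at 125 nM–100 uM final, 7 points, three biological replicates; both directions fit relative to DMSO.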
# [14] = CCTE_Simmons_MITO_inhib_resp_rate: CCTE's HepG2 Seahorse XF Respirometric Screening Assay at Inhibited Respiratory State [full ETC block], Simmons Lab (AID 2284006); details: actives raise or lower the signal
# Procedure, shortened: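 Inhibited respiration was taken as HepG2 oxygen consumption after rotenone/antimycin A, which followed test-compound and FCCP injections. Chemicals were tested at seven final concentrations from 125 nM to 100 uM. Activity was fitted bidirectionally relative to DMSO.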
# [15] = CCTE_Simmons_MITO_basal_resp_rate: CCTE's HepG2 Seahorse XF Respirometric Screening Assay at Basal Respiratory State, Simmons Lab (AID 2284001); details: actives raise or lower the signal
# Procedure, shortened: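 HepG2 cells were given test chemicals at 7 concentrations, 125 nM to 100 uM final, and oxygen consumption rate was read every 6 min (3 min mix, 3 min measure) over 72 min. Basal-phase OCR was fitted bidirectionally against DMSO.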
# [16] = CCTE_Harrill_HTTr_Apoptosis_DMEM_24hr: (Pilot) CCTE's 24-hour Apoptosis Assessment for the High-Throughput Transcriptomics (HTTr) Platform, in MCF-7 cells cultured in DMEM + 10% fetal bovine serum, Harrill Lab (AID 2283983)
# Procedure, shortened: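 MCF-7 cells in DMEM + 10% FBS, eight-point dilution series, 24 h exposure. Caspase-3/7 activation imaged by high-content imaging with CellEvent Caspase 3/7 Green. Bidirectional curve fitting against DMSO baseline.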
# [17] = CCTE_Harrill_HTTr_Apoptosis_PRF_DMEM_6hr: (Pilot) CCTE's 6-hour Apoptosis Assessment for the High-Throughput Transcriptomics (HTTr) Platform, in MCF-7 cells cultured phenol red-free DMEM + 10% charcoal-stripped fetal bovine serum, Harrill Lab (AID 2283984)
# Procedure, shortened: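 MCF-7 cells in phenol red-free DMEM + 10% charcoal-stripped FBS, eight-point dilution series, 6 h exposure. Caspase-3/7 activation imaged by high-content imaging with CellEvent Caspase 3/7 Green; bidirectional fit versus DMSO baseline.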
# [18] = CCTE_Harrill_HTTr_Apoptosis_PRF_DMEM_12hr: (Pilot) CCTE's 12-hour Apoptosis Assessment for the High-Throughput Transcriptomics (HTTr) Platform, in MCF-7 cells cultured in phenol red-free DMEM + 10% charcoal-stripped fetal bovine serum, Harrill Lab (AID 2283985)
# Procedure, shortened: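 MCF-7 cells in phenol red-free DMEM with 10% charcoal-stripped FBS, eight-point dilution series, 12 h exposure. Caspase-3/7 activation imaged by high content imaging with CellEvent Green reagent; bidirectional fit vs DMSO.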
# [19] = CCTE_Harrill_HTTr_Apoptosis_PRF_DMEM_24hr: (Pilot) CCTE's 24-hour Apoptosis Assessment for the High-Throughput Transcriptomics (HTTr) Platform, in MCF-7 cells cultured in phenol red-free DMEM + 10% charcoal-stripped fetal bovine serum, Harrill Lab (AID 2283986)
# Procedure, shortened: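 MCF-7 cells in phenol red-free DMEM with 10% charcoal-stripped FBS, exposed 24 h across an eight-point dilution series. Caspase-3/7 activation imaged with CellEvent Green by high content imaging; bidirectional fitting against DMSO.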
# Ratio of Nucleoli Translocation and Cytoplasm, AR (gene 367), sequence (P10275 whole entry, looked up): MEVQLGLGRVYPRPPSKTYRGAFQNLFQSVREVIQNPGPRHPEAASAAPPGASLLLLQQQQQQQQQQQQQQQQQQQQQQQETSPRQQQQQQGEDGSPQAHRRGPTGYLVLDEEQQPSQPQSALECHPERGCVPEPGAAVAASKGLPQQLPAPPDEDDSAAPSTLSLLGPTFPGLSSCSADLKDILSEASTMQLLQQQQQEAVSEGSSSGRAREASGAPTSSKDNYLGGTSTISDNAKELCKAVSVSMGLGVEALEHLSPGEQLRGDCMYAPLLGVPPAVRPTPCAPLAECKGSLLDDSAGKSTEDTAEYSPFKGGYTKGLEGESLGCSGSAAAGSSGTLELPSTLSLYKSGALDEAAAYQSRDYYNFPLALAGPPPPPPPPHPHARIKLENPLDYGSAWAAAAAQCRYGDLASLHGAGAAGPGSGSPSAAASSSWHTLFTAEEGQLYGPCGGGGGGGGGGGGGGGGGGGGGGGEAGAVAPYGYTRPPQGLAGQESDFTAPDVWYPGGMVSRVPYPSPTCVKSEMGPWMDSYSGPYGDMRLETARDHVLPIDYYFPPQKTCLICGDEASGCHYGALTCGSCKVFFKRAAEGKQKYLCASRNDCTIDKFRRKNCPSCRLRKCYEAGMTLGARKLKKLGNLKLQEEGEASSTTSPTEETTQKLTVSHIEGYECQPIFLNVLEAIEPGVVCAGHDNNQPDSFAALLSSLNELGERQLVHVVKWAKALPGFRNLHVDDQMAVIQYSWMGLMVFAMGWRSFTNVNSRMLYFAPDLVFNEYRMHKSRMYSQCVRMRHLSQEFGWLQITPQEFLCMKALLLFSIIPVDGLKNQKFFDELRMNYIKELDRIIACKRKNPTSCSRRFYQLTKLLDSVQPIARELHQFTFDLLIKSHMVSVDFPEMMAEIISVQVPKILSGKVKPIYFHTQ
# Nucleoli Translocation, AR (gene 367), sequence (P10275 whole entry, looked up): as above
compound,measurement,setting,value
CCOC(=O)C(O)(c1ccc(Cl)cc1)c1ccc(Cl)cc1,AC50,[1],13.3 µM (active)
same,AC50,[2],50 µM (active)
same,outcome,[3],inactive
same,AC50,[4],70.3 µM (active)
same,outcome,[5],inactive
same,outcome,[6],inactive
same,outcome,[7],inactive
CC#Cc1cc(C)nc(Nc2ccccc2)n1,AC50,DIO1 (gene 1733),27 µM (active)
same,AC50,[8],4.07 µM (active)
same,AC50,[9],4.06 µM (active)
same,outcome,[5],inactive
same,outcome,[6],inactive
same,outcome,[7],inactive
same,AC50,[10],2.85 µM (active)
same,outcome,[11],inactive
same,AC50,[12],7.84 µM (active)
CC1=C2C[C@H]3[C@@H](CC=C4C[C@@H](O)CC[C@@]43C)[C@@H]2CC[C@]12O[C@@H]1C[C@H](C)CN[C@H]1[C@H]2C,outcome,[1],inactive
same,outcome,[2],inactive
same,outcome,[3],inactive
same,outcome,[4],inactive
same,outcome,[5],inactive
same,outcome,[6],inactive
same,outcome,[7],inactive
CCC(=O)O[C@H]1CC[C@H]2[C@@H]3CCC4=CC(=O)CC[C@]4(C)[C@H]3CC[C@]12C,AC50,[2],0.00109 µM (active)
same,AC50,[4],0.000508 µM (active)
same,outcome,[13],inactive
same,outcome,[14],inactive
same,outcome,[5],inactive
same,outcome,[6],inactive
O=C(O)C(F)(F)C(F)(F)C(F)(F)C(F)(F)C(F)(F)C(F)(F)C(F)(F)C(F)(F)C(F)(F)F,AC50,DIO1 (gene 1733),103 µM (active) and 70.6 µM (active)
same,outcome,[15],inactive
same,outcome,[13],inactive
same,outcome,[14],inactive
same,outcome,[5],inactive
same,outcome,[6],inactive
same,outcome,[7],inactive
C=CC(=O)NCNC(=O)C=C,outcome,[1],inactive
same,outcome,[2],inactive
same,outcome,[3],inactive
same,outcome,[4],inactive
same,outcome,[5],inactive
same,outcome,[6],inactive
O=C(N[C@H]1CN2CCC1CC2)c1cc2ccoc2cn1,outcome,[1],inactive
same,outcome,[2],inactive
same,outcome,[4],inactive
same,outcome,[8],inactive
same,outcome,[9],inactive
same,outcome,[5],inactive
same,outcome,[6],inactive
same,outcome,[7],inactive
same,outcome,[10],inactive
same,outcome,[11],inactive
same,outcome,[12],inactive
CO/C=C(/C(=O)OC)c1ccccc1COc1cccc(C(F)(F)F)n1,AC50,[15],2.02 µM (active)
same,AC50,[13],1.3 µM (active)
same,AC50,[14],1.1 µM (active)
same,AC50,[8],0.278 µM (active)
same,AC50,[9],0.28 µM (active)
same,outcome,[5],inactive
same,outcome,[6],inactive
same,AC50,[10],0.239 µM (active)
same,outcome,[11],inactive
same,outcome,[12],inactive
O=C(O)C(F)(F)C(F)(F)C(F)(F)C(F)(F)C(F)(F)C(F)(F)C(F)(F)C(F)(F)F,outcome,[15],inactive
same,outcome,[13],inactive
same,outcome,[14],inactive
same,outcome,[5],inactive
same,outcome,[6],inactive
same,outcome,[7],inactive
CCC(C)(c1ccc(O)cc1)c1ccc(O)cc1,outcome,[16],inactive
same,outcome,[17],inactive
same,outcome,[18],inactive
same,outcome,[19],inactive
same,AC50,[15],16.9 µM (active)
same,AC50,[13],25.9 µM (active)
same,outcome,[14],inactive
same,outcome,[8],inactive
same,outcome,[9],inactive
same,outcome,[5],inactive
same,outcome,[6],inactive
same,outcome,[7],inactive
same,outcome,[10],inactive
same,outcome,[11],inactive
same,outcome,[12],inactive
C[C@]12CCC(=O)C=C1CC[C@@H]1[C@@H]2CC[C@@]2(C)[C@H]1CC[C@]2(C)O,outcome,[15],inactive
same,outcome,[13],inactive
same,outcome,[14],inactive
same,outcome,[5],inactive
same,outcome,[6],inactive
same,outcome,[7],inactive
CC(C)(c1ccccc1)c1ccc(O)cc1,outcome,[16],inactive
same,outcome,[17],inactive
same,outcome,[18],inactive
same,outcome,[19],inactive
same,AC50,[15],19.9 µM (active)
same,AC50,[13],37.7 µM (active)
same,outcome,[14],inactive
same,outcome,[5],inactive
same,outcome,[6],inactive
same,outcome,[7],inactive
